The record followed here is PubChem BioAssay (Tox21).

Several values for one entry are separate records, joined by “and”; a condition that tells them apart may be missing. Equal entries are not always repeated. Inconclusive results are not listed. Values without a mark were called inactive. Activity calls are given as the source filed them. Calls follow the shape of the dose curve; as a rule, active = well fitted cell-killing curve with a large enough effect in the repeat runs; inconclusive = weak or mixed curves; inactive = no such curve, though single readings can be large or run the other way.
% is scaled to controls: 0 for no effect and ±100 for the full control effect; potency is read from the fitted curve at half-maximal effect.

The assay is described as follows: qHTS assay for identifying genotoxic compounds that show differential cytotoxicity against isogenic chicken DT40 cell lines with known DNA damage response pathways - Rad54/Ku70 mutant cell line (AID 743015). Also: nearly all actives have a fitted effect of over 60% in size. As to conditions: DT40 Rad54/Ku70 mutant viability, CellTiter-Glo, 40 h; series mostly up to 66.8 µM; activity change, negative = cytotoxicity: at the top concentration. The source says:
National Center for Advancing Translational Sciences [NCATS]
NIH Chemical Genomics Center [NCGC]
U.S. Environmental Protection Agency [EPA]
National Institutes of Environmental Health Sciences [NIEHS]
National Toxicology Program [NTP]
U.S. Food and Drug Administration [FDA]
DNA repair pathways play a critical role in cellular homeostasis by repairing DNA damage induced by endogenous processes and xenobiotics. Isogenic chicken DT40 cell lines deficient in different DNA repair pathways can be used to identify genotoxic compounds and aid in characterizing the nature of the DNA damage induced. Two DNA repair-deficient cell lines with disrupted genes, Rad54/Ku70 or Rev3, were used to screen the Tox21 10K compound library. Possible genotoxicity was based on the presence of a significant increase in cytotoxicity in one or more of the DNA repair-deficient cell lines compared to that observed in the parental DNA repair-proficient cell line. CellTiter Glo viability assay (Promega, Madison, WI) was used to measure cell viability in these cells after compound treatment. This assay includes the data from the Rad54/Ku70 mutant cell line.
Tox21 Assay Protocol Summary:
300 DT40 mutant cells in 5 uL/well were dispensed into white, solid-bottom 1536-well plates using a Multidrop Combi (ThermoFisher Scientific, Waltham, MA) dispenser. After the assay plates were incubated at 37 C/5% CO2 for approximately 0.5 hour, 23 nL of compounds dissolved in DMSO, positive controls or DMSO only was transferred into the assay plate by a pintool work station (Kalypsys, San Diego, CA). The assay plates were incubated at 37 C/5% CO2 for 40 hours. After 5 uL per well of CellTiter-Glo reagent was added into each well of the assay plates, the plates were incubated for 30 min at room temperature and the luminescence intensity of the plates was measured using a ViewLux (PerkinElmer, Shelton, CT) plate reader.
For orientation: Quantitative high-throughput screening tests each substance at several concentrations.
Take `COC(C)(C)CCC[C@H](C)C/C=C/C(C)=C/C(=O)OC(C)C`: the Potency is 19.3 µM (active).
Turning to `COc1ccc(-c2ccccc2)cc1NNC(=O)OC(C)C`, the Potency was 28.4 µM (active).
As to `S=C=NCc1ccccc1`, the “activity change, negative = cytotoxicity” value was -0.306% [at 95.1 µM].
With `NNC(=O)c1cccnc1`, the “activity change, negative = cytotoxicity” value is -14.3% [at 95.1 µM].
Take `CCC(COC(=O)c1cc(OC)c(OC)c(OC)c1)(c1ccccc1)N(C)C` (stereo not given): the Potency was 6.68 µM (active).
The same measure, in the same setting: the value for `O=[N+]([O-])C(Br)(CO)CO` was 26.6 µM (active) and 12.2 µM (active).
As to `CCCCN=C=O`, the “activity change, negative = cytotoxicity” value is -1.97%.
For the compound `CC1CC(CC2CCC(N)C(C)C2)CCC1N` (stereo not given), the Potency was 9.85 µM (active).
On to `Cc1ccccc1CCl`, for which the “activity change, negative = cytotoxicity” value is 8.69%.
With `CC(C)O.CC(C)O.OCCN(CCO)CCO.OCCN(CCO)CCO.[Ti]`, the “activity change, negative = cytotoxicity” value was -4.09%.
In the case of `CCBr`, the “activity change, negative = cytotoxicity” value is -0.0268% [at 95.1 µM].
Take `CC1(C)CCC(Cc2ccc(Cl)cc2)C1(O)Cn1cncn1` (stereo not given): the Potency is 27.3 µM (active).
Same read-out and setting: for `C/C(=C\c1ccccc1)[N+](=O)[O-]` the value was 4.33 µM (active); for `C[C@@H]1CC[C@H]2[C@@H](C)C(=O)O[C@@H]3O[C@@]4(C)CC[C@@H]1[C@]32OO4`, 0.237 µM (active).
Consider `COc1c(C(C)(C)C)cc([N+](=O)[O-])c(C)c1[N+](=O)[O-]`, for which the “activity change, negative = cytotoxicity” value was -0.675%.
As for `O=C(NC(=O)c1c(F)cccc1F)Nc1ccc(OC(F)(F)C(F)OC(F)(F)F)c(Cl)c1` (stereo not given), the Potency was 1.06 µM (active).
On to `COC(=O)C(C)N(C(=O)Cc1ccccc1)c1c(C)cccc1C` (stereo not given), for which the Potency was 15.4 µM (active).
As for `CCCCOC(=O)c1ccccc1C(=O)OCc1ccccc1`, the Potency was 51.4 µM (active).
With `c1ccc(C2CC2)c(OCC2=NCCN2)c1`, the “activity change, negative = cytotoxicity” value was -20.3%.
Same read-out and setting: the value for `CCCCCCCCCC(=O)O[C@H]1CC[C@H]2[C@@H]3CCC4=CC(=O)CC[C@@H]4[C@H]3CC[C@]12C` was 5.64%.
Regarding `CCOC(=O)COc1cc(-c2nn(C)c(OC(F)F)c2Cl)c(F)cc1Cl`, the Potency is 43.3 µM (active).
Take `CCOS(C)(=O)=O`: the “activity change, negative = cytotoxicity” value is -0.695% [at 95.1 µM].
Still for that read-out and setting: the value for `OCCCBr` was 13.7%.
Turning to `CCCCc1c(C)nc(NCC)nc1OS(=O)(=O)N(C)C`, the Potency is 15.4 µM (active).
With `CCC(Br)(CC)C(=O)NC(N)=O`, the “activity change, negative = cytotoxicity” value is -14.9%.
Turning to `Clc1ccc(C(OCCN2CCCCC2)c2ccccc2)cc1` (stereo not given), the Potency is 10.1 µM (active).
On to `CCCC(=O)Cl`, for which the “activity change, negative = cytotoxicity” value was -4.38%.
With `CCc1ccc(C(=O)NN(C(=O)c2cc(C)cc(C)c2)C(C)(C)C)cc1`, the Potency was 27.3 µM (active).
With `COc1cc(CC(C)N)cc2c1OCO2` (stereo not given), the “activity change, negative = cytotoxicity” value was -13.5% [at 95.1 µM].
For the compound `CC(C)(CCl)C(=O)Cl`, the “activity change, negative = cytotoxicity” value was -6.06%.
On the same count and under the same terms, the value for `CC(Cl)Cl` was 0.201%; that for `Nc1ccc(N=Nc2ccc(-c3ccc(N=Nc4c(S(=O)(=O)O)cc5cc(S(=O)(=O)O)c(N=Nc6ccccc6)c(O)c5c4N)cc3)cc2)c(N)c1` was 8.53%.
For the compound `O=C(OC1CCCCC1)c1ccccc1C(=O)OC1CCCCC1`, the Potency was 25.7 µM (active).
Turning to `O=C=Nc1ccc(Cl)cc1`, the Potency was 27.3 µM (active).
On to `O=S1(=O)OC(c2cc(Br)c(O)c(Br)c2)(c2cc(Br)c(O)c(Br)c2)c2ccccc21`, for which the Potency was 25 µM (active).
In the case of `Clc1cc(Cl)c(Cl)c(Cl)c1`, the “activity change, negative = cytotoxicity” value was 5.37%.
The same measure, in the same setting: for `CCOc1nc(F)cc2nc(S(=O)(=O)Nc3c(Cl)cccc3Cl)nn12` the value was 0.165%; for `ClCc1ccccc1`, 1.15%; for `COC(=O)c1cncn1C(C)c1ccccc1` (stereo not given), 0.465%.
`NC(=O)C(Cl)(Cl)Cl`: the “activity change, negative = cytotoxicity” value was -4.58% [at 95.1 µM].
